Measurements: PubChem BioAssay (NCI)
Compounds without any hit were thinned out: in the full panel of roughly 83,000, 20% have a hit.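 The endpoint reported here, percent growth, reads 100 for growth as untreated, 0 for no net growth and -100 for all cells dead.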 A number with no mark means an inactive call. Active and inactive are the calls of the source. How the source made its calls: active means growth percent below 10; inactive means the rest.

System: MDA-MB-468 breast
Test: NCI-60 one-dose screen, 48 h (100 = growth as untreated, 0 = no growth, -100 = all killed)
Settings: 10 µM unless noted

Compound | growth
CN(C)CCN1C(=O)c2ccc3c4c(ccc(c24)C1=O)C(=O)N(CCN=C=S)C3=O | -88.8% (active)
Cc1ccc(/C=C2\SC(=S)N(c3ccc(F)cc3)C2=O)o1 | 69.6%
COc1ccc(/C=C/c2cccc[n+]2C)cc1 | 73.8%
O=C(/C=C/Nc1ccc(S(=O)(=O)Nc2ncccn2)cc1)c1ccc(N=Cc2c(O)[nH]c3ccccc23)cc1 | 109%
COc1ccc(OC)c(NCC(=O)n2nc(/C=C\c3ccc(O)c(OC)c3)cc2/C=C\c2ccc(O)c(OC)c2)c1 | 12.1%
N#CC(C#N)=C(C#N)c1c[nH]c2ccccc12 | 38.8%
NC(=O)NCCCC(N)C(=O)O (centres undefined) | 107%
CC1=C(C)C(=O)C(Nc2cccc(C(F)(F)F)c2)=C(Cl)C1=O | -65.6% (active)
NCCN1CCN(c2nc(-c3ccccc3)nc3nc(-c4ccccc4)oc23)CC1 | -33.6% (active)
COc1ccc(C(O)c2cc3c(N)c(C(=O)Nc4ccc(Cl)cc4)sc3nc2C)cc1 (centres undefined) | 3.39% (active)
C/C(=C\CCc1ccsc1)CC/C=C(\C)CCCN1CCSCC1 | 50.1%
C[n+]1cccc(NC(=O)c2ccc3ccc4ccc(C(=O)Nc5ccc[n+](C)c5)nc4c3n2)c1 | -15.9% (active)
O=[N+]([O-])c1ccc(N=Nc2ccccc2)cc1 | 109%
CCN1C(=O)N(CC)C2Nn3c(s/c(=C\c4ccc(Cl)cc4Cl)c3=O)=NC21 (centres undefined) | 32.1%
COc1ccc(/C=N\N2CCOCC2)cc1OC1CCCC1 | 117%
CC1=C(C(=O)Nc2ccccc2)C(c2ccc3c(c2)OCCO3)NC(=O)N1 (centres undefined) | 106%
C[C@H]1[C@H](C)CC[C@]2(C(=O)OCCCC[P+](c3ccccc3)(c3ccccc3)c3ccccc3)CC[C@]3(C)C(=CC[C@@H]4[C@@]5(C)CC[C@H](OC(=O)C(Cl)Cl)C(C)(C)[C@@H]5CC[C@]43C)[C@H]12 | -70.3% (active)
CC(=O)N1N=C(c2cccc(Nc3ccncc3)c2)CC1c1ccc2c(c1)OCO2 (centres undefined) | 85.5%
CCN(CC)c1ccc(N=Nc2cc(Cl)ccc2Cl)c(NC(=O)CCC(=O)O)c1 | 107%
CC12CCC3c4ccc(O)cc4CCC3C1CCC2=O (centres undefined) | 96.4%
O=S(=O)(Nc1ccc(F)cc1)c1ccc(-c2cnc(C3CC3)o2)cc1 | 4.54% (active)

Compound | growth
CC(C)[C@H](NC(=O)Cn1cc(C(=O)O)nn1)C(=O)O | 98.9%
Cc1cc(C)c(O)c(CNCCCCCCNCc2cc(C)cc(C)c2O)c1 | -72.2% (active)
COC1=CC(=O)c2ccccc2C1=O | 32.7%
C/C(=N/NC(N)=S)c1ccc(Nc2nc(SCC(C)C)nc(-c3ccc(F)cc3)c2C#N)cc1 | -19.4% (active)
CCCCN(CCCC)CCCn1c(-c2ccccc2)ccc1-c1ccccc1 | 43%
CCCCCN1C=C/C(=C\C(=O)N(C)c2cccc3ccccc23)c2ccccc21 | 70.9%
CCN(CC)CCSCCN(CC)CC | 93.4%
C=C1c2c(C)nn(-c3ccc(OC)cc3)c2N(C)C23C[C@@H]1C1(C)c4c(C)nn(-c5ccc(OC)cc5)c4N(C)C(C)(C[C@H]12)C3 (some centres undefined) | 31.9%
CS(=O)(=O)Nc1cc(-c2ccc3ncnc(Nc4ccc(OCc5ccccn5)c(Cl)c4)c3c2)cnc1Cl | -55.4% (active)
O=C(Nc1ccc(-c2nc3ccc(NC(=O)c4ccc(Cl)cc4)cc3[nH]2)cc1)c1ccc(Cl)cc1 | -10.8% (active)
COc1cc(-c2nn(C(=O)NS(=O)(=O)c3ccccc3)cc2-c2ccncc2)ccc1Cl | 68%
COc1cc(-c2ccc(-c3ccc(C(=N)N)cc3)s2)cc(OC)c1OC | -22.8% (active)
O=S(=O)(O)c1ccc(N/N=C/c2ccccc2Cl)cc1 | 107%
CC1=C(C(=O)/C=C/c2ccc(N(C)C)cc2)C(c2ccccc2)NC(=S)N1 (centres undefined) | 102%
O=C(NN1C(=O)CSC1c1ccc(Cl)cc1)c1cccnc1 (centres undefined) | 115%
COc1ccc(-n2cnc3cc(C(=O)N4CCCCC4)ccc32)cc1 | 103%
N#CCc1ncc(-c2ccc(C(F)(F)F)cc2)c(NC2CCCCCC2)n1 | 42.3% [100 µM]
CC(=O)c1c(C)[nH]c(-c2nc3ccc(N4CCN(C)CC4)cc3[nH]2)c1-c1ccc(OCC2CCOCC2)cc1 | 11.4%
COc1ccc(-n2nnc(C(=O)NCCc3c[nH]c4ccc(F)cc34)c2C)cc1 | 109%
COc1cc(OC)c(S(N)(=O)=O)cc1C(=O)/C=C/c1ccccc1 | -43.4% (active)
O=C1OCC2=C1C(c1cccc([N+](=O)[O-])c1)c1cc3c(cc1N2CCO)CCC3 (centres undefined) | 4.98% (active)

Compound | growth
O=c1c(Br)ccc(Br)cc1Br | -65.9% (active)
CCNC(=O)Oc1ccc(/C(=C(/C)c2ccc(Cl)cc2)c2ccc(OCCN(C)C)cc2)cc1 | 67%
Cc1cc(Cl)nc(Nc2ccccc2)n1 | 105%
Cc1cc(-c2cc(OC(=O)c3ccccc3)ccc2Cl)cc2nnc(Nc3ccc(OCCN4CCCC4)cc3)nc12 | 84.3%
CC1(C)CC(=O)C2=C(C1)Nc1cc3c(cc1C2c1ccc(F)cc1)OCO3 (centres undefined) | 71.4%
Cc1ccc(S(=O)(=O)CCCl)cc1 | 118%
Nc1nc(-c2cccc([N+](=O)[O-])c2)c(N=Nc2ccc([N+](=O)[O-])cc2Cl)s1 | -10.7% (active)
CCCCCCNC(=O)Oc1ccc(/C(=C(/C)c2ccccc2)c2ccc(OCCN(C)C)cc2)cc1 | 71.5%
O=S1(=O)N(Cc2ccccc2)[C@@H](Cc2ccccc2)[C@H](O)[C@H](O)[C@H](Cc2ccccc2)N1Cc1ccccc1 | -27.7% (active)
NS(=O)(=O)c1cccc(NC(=O)C(=O)C2C(=O)Nc3ccccc32)c1 (centres undefined) | 101%
Nc1ncnc(Nc2ccccc2)n1 | 108%
Cc1ccc(-c2n[nH]c(=O)c3noc(-c4ccc(C)cc4)c23)cc1 | -8.93% (active)
Cc1ccc(NC(=O)Nc2ccc(Nc3ncnc4sc5c(c34)CCOC5)cc2)cc1Cl | 102%
O=S(=O)(NCCNc1nccc(-c2c(-c3ccc(F)cc3)nc3sccn23)n1)c1ccc(F)cc1 | 52.1%
Oc1cc(Nc2ccnc3cc(Cl)ccc23)c2ncccc2c1 | 47.4%
CC(=O)ON1CCCC(P(=O)(OCCSC(=O)C(C)(C)C)OCCSC(=O)C(C)(C)C)C1=O (centres undefined) | 32%
O=C(Nc1ccc2ncnc(Nc3ccc(F)c(Cl)c3)c2c1)c1cccs1 | -23.8% (active)
COc1cccc(CNc2c3ccccc3nc3ccccc23)c1 | 13.6%
COc1ccc(Cn2c(Br)c3c(c2-c2cc(OC)c(OC)c(OC)c2)CCc2sc(NC(C)=O)nc2-3)cc1 | 22.8%
O=C1C(SCc2ccccc2)=C(Cl)CN1c1ccc(Cl)cc1 | 16.3%
O=C(Cc1ccc(/C=C/C(=O)c2ncc[nH]2)cc1)Nc1ccc(F)cc1 | 4.59% (active)

Compound | growth
Clc1cccc(Cl)c1CSc1nc2ccccc2n2cccc12 | 18.9%
CC1=NC2=NC(=O)/C(=C3/N=C(C)C=C(c4ccccc4)N3N)NN2C(c2ccccc2)=C1 | 109%
Cc1cc(Nc2ccc(Cl)c(Cl)c2)nc(N)n1 | 54.5%
COc1ccc(-c2nc3ncccn3c2-c2nc3ccc(Br)cc3[nH]2)cc1 | 75.6%
C[n+]1ccc(CCc2c[nH]c3ccccc23)cc1 | 14.4%
CN1C(=O)/C(=C/c2ccc(C(=O)Nc3ncc(Cc4cc(Cl)ccc4Cl)s3)cc2)SC1=S | 44.2%
S=c1[nH]cccc1-c1nnc2n1Nc1nc3ccccc3cc1CS2 | 102%
CC[C@]12C=CCN3CC[C@@]4(c5ccc(OC)cc5N(C)[C@H]4[C@@](O)(C(=O)OC)[C@@H]1OC(=O)CCN1CCc4ccccc4C1)[C@@H]32 | 69.7%
C=C(C)[C@@H]1CC[C@]2(COS(C)(=O)=O)CC[C@]3(C)[C@H](CC[C@@H]4[C@@]5(C)CCCNC(C)(C)[C@@H]5CC[C@]43C)[C@@H]12 | 49.9%
C[n+]1c2ccccc2c(NC2CCNCC2)c2[nH]c3ccccc3c21 | -72.5% (active)
CNC(=O)c1cc(COc2nnc(Nc3ccc(Cl)cc3)c3ccoc23)ccn1 | 65%
O=C(O)C(CCc1ccccc1)NCc1ccccc1 (centres undefined) | 108%
Cc1nn(-c2ccccc2)cc1/C=C1\SC(N2CCCCC2)=NC1=O | 96.3%
Cn1cnc([N+](=O)[O-])c1/C=C1\Oc2ccc(Br)cc2C1=O | 80.9%
N#Cc1c(N)nc2c(nnn2-c2cccc(C(F)(F)F)c2)c1N | 76.4%
COc1cccc(O)c1/C=C(/C)c1ccc2c(OC)cccc2[o+]1 | 112%
COc1ccc(C2=C/C(=C\c3ccccc3O)C(=O)N2Cc2ccccc2)cc1 | 53.7%
O=C(O)c1cn(C2CC2)c2cc(N3CCN(C(=O)C[n+]4cccc5ccccc54)CC3)c(F)cc2c1=O | 71.4%
CC[C@]1(O)CC2CN(CCc3c([nH]c4ccccc34)[C@@](C(=O)OC)(c3cc4c(cc3OC)N(C=O)[C@H]3[C@@](O)(C(=O)OC)[C@H](OC(C)=O)[C@]5(CC)C=CCN6CC[C@]43[C@@H]65)C2)C1 (some centres undefined) | 10.4%
CC(C)c1ccc(C(=O)Nc2sc3cc(O)ccc3c2C#N)cc1 | 12.5%
O=C(Nc1ncc([N+](=O)[O-])s1)c1cccc([N+](=O)[O-])c1 | 28.1%
